G9a inh: blocks human histone lysine methyltransferase G9a | hit rate 8.8% among 350,000 | Potency, µM (series often up to 102 µM), without a hit: at the highest dose activity, negative = inhibition, usual class: inhibitors | G9a H3K9 monomethylation, AlphaScreen, 2 h; further: on the % scale 0 is the no-effect control and ±100 the full control effect; nearly all actives have a fitted effect of over 75% in size
Target sequence (Q96KQ7 913-1193 limits assumed): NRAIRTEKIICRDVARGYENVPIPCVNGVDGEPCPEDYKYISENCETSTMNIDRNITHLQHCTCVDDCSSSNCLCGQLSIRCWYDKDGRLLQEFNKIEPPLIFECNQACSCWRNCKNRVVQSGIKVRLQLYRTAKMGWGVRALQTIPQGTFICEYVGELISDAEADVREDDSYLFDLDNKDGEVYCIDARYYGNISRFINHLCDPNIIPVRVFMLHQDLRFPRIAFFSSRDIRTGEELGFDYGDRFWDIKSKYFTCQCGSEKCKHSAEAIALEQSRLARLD
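Compounds were preincubated with 20 nM G9a for 15 min, after which biotinylated H3K9 peptide (500 nM) and SAM (20 uM) started a 2 h room-temperature reaction. Monomethylated product was quantified by antibody-based AlphaScreen chemiluminescence.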
GLS inhibitor: glutaminase GLS (human) inhibition; GLS enzymatic activity, qHTS titration; O94925; hit rate 0.21% among 410,000; Potency, µM (highest dose often 45.5 µM), without a hit: top-dose activity change, negative = inhibition, most hits filed as inhibitors; further: on the % scale 0 is the no-effect control and ±100 the full control effect
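Two-point fluorescence kinetic (t0, 30 min RT) for hKGA; glutamate detected via glutamate oxidase–HRP–Amplex Red. Substrate: 1 mM L-glutamine solution; buffer 45 mM KH2PO4, pH 8.2.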
HP1b chromo inh: HP1-beta chromodomain-methylated histone interaction inhibition. Potency, µM (titrated, usually from 114 µM), without a hit: at the highest dose activity change, negative = inhibition, actives largely listed as inhibitors. hit rate 0.56% among 390,000. P83916. AlphaScreen HP1-beta / biotin-H3K9me3 peptide binding. AID 540317; further: nearly all actives have a fitted effect of over 70% in size
Target sequence (P83916 whole entry, looked up): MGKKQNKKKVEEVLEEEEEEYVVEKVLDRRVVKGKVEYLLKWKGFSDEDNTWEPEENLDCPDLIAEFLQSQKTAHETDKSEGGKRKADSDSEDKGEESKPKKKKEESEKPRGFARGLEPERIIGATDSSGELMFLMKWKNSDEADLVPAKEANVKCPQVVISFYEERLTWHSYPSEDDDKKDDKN
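Compound inhibition of the preformed complex between 50 nM HP1-beta and 50 nM biotinylated H3K9me3 peptide was read by AlphaScreen. Buffer was PBS pH 7.4 with 0.01% Tween-20. Incubations ran 30 min at room temperature, with 10 ug/mL donor/acceptor beads.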
JMJD2A Tudor inh: inhibitors of human JMJD2A Tudor domain | O75164 | AlphaScreen JMJD2A-Tudor / H3K4me3 peptide binding | Potency, µM (highest dose often 114 µM), inactives show at the top dose activity change, negative = inhibition, most hits filed as inhibitors | hit rate 4.4% among 390,000; further: on the % scale 0 is the no-effect control and ±100 the full control effect; nearly all actives have a fitted effect of over 50% in size
BAZ2B block: blocks human BAZ2B; Q9UIF8; AlphaScreen BAZ2B-H3K14Ac peptide displacement; Potency, µM (doses to about 114 µM), for inactives: at the top dose activity change, negative = inhibition, actives largely listed as inhibitors; hit rate 4.4% among 360,000; AID 504333; further: on the % scale 0 is the no-effect control and ±100 the full control effect; nearly all actives have a fitted effect of over 60% in size
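Inhibition is scored as reduced AlphaScreen emission. The BAZ2B/b-H3(5-23)K14Ac complex (50 nM each) in PBS pH 7.4, 0.01% Tween-20 meets compound (up to 110 uM) for 30 min at RT before bead addition.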
Starred values were filed as active, the others as inactive; u = inconclusive; x = no result shown; [ ] = remark or other dose. Shown are actives, neighbours in structure and some others; about 10% of the full set was active somewhere. The call rests on the fitted dose curve; in most records, active means well fitted curve in the direction sought with a large enough effect; inconclusive means small, poorly fitted or top-dose-only effect, or another doubt; inactive means no such curve, though single readings can be large; an effect the other way counts as inactive or inconclusive. Potency means the concentration at half of the fitted maximal effect.

SMILES	G9a inh	GLS inhibitor	HP1b chromo inh	JMJD2A Tudor inh	BAZ2B block
Cc1ccc(NC(=O)c2c(C)oc3ccc(O)c(CN4CCCCCC4)c23)c(C)c1	-30%[59 µM]	27%	9%	-33%	-25%
CC1CN(c2ccc([N+](=O)[O-])cn2)CC(C)O1 (configuration not stated)	-1%	7%	5%	-15%	2%
CN1CCc2c(sc(NC(=O)c3ccc(S(=O)(=O)N4CCOCC4)cc3)c2C(N)=O)C1	40µM*	3%	20%	-27%	1%
Cc1cc(C)cc(-n2c(C)cc(/C=N\NC(=O)COc3cccc4cccnc34)c2C)c1	45µM*	2%	2%	u	u
O=C(Nc1nc2n(n1)C(c1ccccc1)C=C(c1ccccc1)N2)c1ccco1 (configuration not stated)	22µM*	9%	15%	-29%	25µM*
CCc1ccccc1NC(=O)Cn1nc2c3cc(F)ccc3n(Cc3cccc(C)c3)cc-2c1=O	-10%[59 µM]	-1%	14%	-6%	-11%
CN1CCC(OC(=O)c2cc3cc(Cl)cc(Cl)c3oc2=O)CC1	u	1%	12%	-21%	-22%
COc1ccc(CN2CCC(CO)(CCOc3ccccc3)CC2)c(OC)c1C	x	6%	15%	-22%	-7%
CCC(C(=O)NCc1ccco1)n1nc(-c2ccc(OC)cc2)ccc1=O (configuration not stated)	u	-12%	-32%	u	50µM*
O=C(O)c1nc2ccccc2nc1C(=O)O	u	-11%	-20%	20µM*	79µM*
CCOC(=O)c1ccc(N2C(=O)c3n[nH]c(-c4ccco4)c3C2c2cccc([N+](=O)[O-])c2)cc1 (configuration not stated)	u	13%	u	u	11µM*
C=CCNc1nc(C(=O)OCC(=O)Nc2c(Cl)cccc2C(F)(F)F)cs1	u	9%	14%	35µM*	u
COC(=O)c1cc(-c2ccccc2)sc1N	4.5µM*	-8%	u	u	u
CCCS(=O)(=O)NC(=O)C1(C)CCN(C(=O)c2ccccc2OC(C)=O)C1 (configuration not stated)	x	7%	x	x	x
CCN(C(=O)c1cc2c(C)nc3ccccc3c2o1)c1cc(Cl)ccc1OC	x	-16%	-7%	-34%	u
COc1ccc(C(=O)OC/C(O)=C(\C#N)c2nc3ccccc3[nH]2)cc1S(=O)(=O)N1CCOCC1	79µM*	-4%	30%	-10%	2%
CCc1nn2c(=O)cc(COC(=O)c3ccccc3NC(=O)c3ccc(C(C)(C)C)cc3)nc2s1	10%[59 µM]	-4%	31%	-5%	-2%
Cc1ccc(S(=O)(=O)N(C)/N=C/c2ccc(C(=O)O)cc2)cc1	45µM*	-3%	42%	-7%	-2%
O=C(Cn1c(-c2cccs2)cc2ccccc21)NCCCN1CCN(c2ccc(F)cc2)CC1	-3%[59 µM]	9%	31%	u	10%
NCCS	14µM*	-4%	u	-12%	4%
O=C1c2ccccc2NC2(CCCCC2)N1c1ccc(O)cc1	2%[59 µM]	18%	33%	-3%	-6%
O=C(NNC(=O)c1cccc2ccccc12)c1ccc2c(c1)OCO2	-3%	-4%	18%	5%	-14%
CC1CCCC(C)N1C(=O)CSc1nc2c(c(=O)n(C)c(=O)n2C)n1C (configuration not stated)	3%	0%	22%	-15%	-24%
Cc1cc(C(=O)O)ccc1-c1ccc(/C=C2\NC(=O)N(Cc3ccccc3Cl)C2=O)o1	25µM*	-12%	u	45µM*	45µM*
COc1ccc(-c2cn3c(C)c(C(=O)Nc4ccncc4)sc3n2)cc1	13µM*	4%	45%	-17%	-33%
SMILES	G9a inh	GLS inhibitor	HP1b chromo inh	JMJD2A Tudor inh	BAZ2B block
COc1ccccc1NS(=O)(=O)c1cccc(-n2c(O)c(C=Nc3ccccc3C(=O)O)c3ccccc3c2=O)c1	45µM*	-12%	u	56µM*	40µM*
O=C1CCN(S(=O)(=O)c2ccccc2)N1	11µM*	-4%	13%	-6%	-2%
O=C1NC[C@H](CC2CCCCC2)N(CCC23CC4CC(CC(C4)C2)C3)C1=O	x	-18%	x	x	x
COc1cc(C(=O)OCC(=O)Nc2ccc(N3CCOCC3)cc2)ccc1OCC(C)C	6.3µM*	4%	24%	13%	1%
O=C(CSc1nc2ccccc2o1)N/N=C/c1ccc(O)c(O)c1	u	u	u	16µM*	45µM*
c1ccc2c(CCC3CCNCC3)c[nH]c2c1	x	17%	x	x	x
Cc1ccc(NC(=S)N=Nc2c(O)n(C)c3ccc(S(=O)(=O)N4CCOCC4)cc23)cc1C	-21%	3%	2%	-15%	-34%
COc1ccc(NC(=O)CN2C(=O)NC3(CC(C)CC(C)(C)C3)C2=O)cc1S(=O)(=O)N1CCCCC1 (configuration not stated)	16µM*	-4%	11%	-32%	-1%
OC(c1ccccc1)(c1ccccc1)c1cnc2ccccn12	x	x	x	-14%	x
COc1ccc(NC(=O)c2sccc2SCc2cccc(C(F)(F)F)c2)cc1	u	-7%	78%	52%	31%
CC(=O)N1CCc2cc(Br)cc(S(=O)(=O)NCCc3cccc(C)c3)c21	5%[59 µM]	0%	16%	-18%	-1%
COc1ccc(C(=O)COC(=O)[C@H](C)Nc2ccc(C(F)(F)F)cc2[N+](=O)[O-])c(OC)c1	u	u	-24%	-32%	50µM*
COCCN=C1Sc2nc3c(C)cccc3cc2CN1Cc1ccco1	11%[2.33 µM]	5%	-21%	u	-9%
OCC(O)C(O)C(O)C(O)C1NCCS1 (configuration not stated)	50µM*	-7%	u	-10%	21%
COc1ccc(C2CCCCC2SCC(=O)O)cc1OC (configuration not stated)	x	-3%	x	x	x
NC(=S)Nc1cccc2cccnc12	22%[2.33 µM]	12%	10%	-31%	u
Cc1ccc(CSc2nnc(SCC(=O)N/N=C/c3c[nH]c4ccccc34)s2)cc1	u	75%	-2%	u	20µM*
Oc1ccc(-c2cnc3c(Nc4cccc(OC(F)(F)C(F)F)c4)nccn23)cc1	x	2%	x	x	x
Cc1ccc(OCC(=O)NCC(=O)OCc2cc(=O)n3nc(CC(C)C)sc3n2)cc1	4%[59 µM]	-7%	24%	6%	-3%
COC(=O)COc1ccccc1C(N)=O	20%	x	44%	14%	8%
Cc1ccc(C(=O)C2=C(O)C(=O)N(c3ncccn3)C2c2cccc(Cl)c2)o1 (configuration not stated)	10µM*	x	x	x	u
Fc1ccc(NC(=S)NCc2cccs2)cc1	1%[59 µM]	8%	14%	-8%	-5%
Cc1c(C)c2ccc(OCC(=O)NC(Cc3ccc(Cl)cc3)C(=O)O)cc2oc1=O (configuration not stated)	14%[12.7 µM]	19%	14%	-12%	-3%

Screening results (PubChem)
